Assay results reported in PubChem BioAssay (NCATS).
Values joined by “and” are separate entries in the source; they are usually repeats but may differ in a detail not shown here. Equal values may be shown once. Records with an inconclusive call do not appear. Active and inactive are the calls of the source. Unless noted, calls come from the whole dose curve; as a rule, active = well fitted curve in the direction sought with a large enough effect; inconclusive = small, poorly fitted or top-dose-only effect, or another doubt; inactive = no such curve, though single readings can be large; an effect the other way counts as inactive or inconclusive.

What was measured:
[1] = qHTS Assay for Lipid Storage Modulators (AID 1519; calls by dose curve; for activity change, negative = inhibition: % is set by controls: 0 for no effect and ±100 for the full control effect); conditions: Drosophila S3 cells, BODIPY lipid droplet/cell ratio, laser cytometry, cells loaded with oleic acid
Method in brief: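 Cells seeded at 5,000 per well were treated with compounds over a concentration series and loaded with oleic acid (400 uM, as added). Lipid droplet fluorescence (488 nm excitation, 500-530 nm channel) was read by laser-scanning cytometry and normalized to 20 uM Triacsin C.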

[2] = target: DNA repair nuclease/redox regulator APEX1 (Homo sapiens) (UniProt P27695); assay: qHTS Validation Assay for Inhibitors of the Human Apurinic/apyrimidinic Endonuclease 1 (APE1) (AID 1705;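 note: TAMRA fluorescence gain over two minutes as APE1 cuts a quenched THF abasic duplex; % is set by controls: 0 for no effect and ±100 for the full control effect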)
Chain of DNA repair nuclease/redox regulator APEX1 (Homo sapiens) (P27695 whole entry, looked up): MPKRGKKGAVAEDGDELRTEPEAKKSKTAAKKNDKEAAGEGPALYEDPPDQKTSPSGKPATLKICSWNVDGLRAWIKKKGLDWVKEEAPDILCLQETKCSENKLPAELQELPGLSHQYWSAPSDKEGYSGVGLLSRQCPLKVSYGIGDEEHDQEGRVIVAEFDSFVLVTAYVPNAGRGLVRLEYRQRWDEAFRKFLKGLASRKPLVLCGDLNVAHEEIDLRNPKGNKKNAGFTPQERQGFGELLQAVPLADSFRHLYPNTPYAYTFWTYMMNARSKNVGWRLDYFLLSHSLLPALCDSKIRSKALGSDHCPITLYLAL
Method in brief: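 Read-out: TAMRA fluorescence (525 nm ex, 598 nm em) from cleavage of a quenched THF abasic-site duplex, 50 nM final; activity taken as intensity change between third and first of three reads 60 s apart.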

[3] = Counterscreen for APE1 Inhibitors: Fluorescent Dye Displacement Validation Assay (AID 1707);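 note: plate controls were ThO with dsDNA and no compound for no effect and ThO without dsDNA for full effect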
Method in brief: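 Counterscreen flags promiscuous DNA binders: compounds displacing ThO from duplex DNA (abasic THF site, 50 nM) reduce 540 nm emission (480 nm excitation). ThO 250 nM final; Tris-HCl pH 7.5 with NaCl, MgCl2 and Tween-20.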

[4] = target: Endonuclease 4 (Escherichia coli (strain K12)) (UniProt P0A6C1); assay: Counterscreen for APE1 Inhibitors: qHTS Validation Assay for Inhibitors of Endonuclease IV (AID 1708); note: % is set by controls: 0 for no effect and ±100 for the full control effect
Method in brief: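 The reaction buffer contained 50 mM Tris-HCl pH 7.5, 50 mM NaCl, 2 mM MgCl2, 1 mM DTT and 0.01% Tween-20. Incision of a 50 nM fluorophore/quencher THF substrate by 2 nM enzyme was measured kinetically.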

[5] = qHTS for differential inhibitors of proliferation of Plasmodium falciparum line 3D7 (AID 1876); note: potency is the fitted concentration of half-maximal effect
[6] = qHTS for differential inhibitors of proliferation of Plasmodium falciparum line W2 (AID 1883); conditions: Potency: Plasmodium falciparum W2 proliferation inhibition;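 note: parasites grown with compound for 72 h before lysis and staining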; note: potency is the fitted concentration of half-maximal effect;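 for activity change, negative = inhibition: 0% = vehicle wells and -100% = control inhibitor wells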
[7] = target: ATP-dependent DNA helicase Q1 (Homo sapiens) (UniProt P46063); assay: qHTS Validation Assay for Inhibitors of RecQ-Like Dna Helicase 1 (RECQ1) (AID 2353);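 note: plate controls were DMSO vehicle for no effect and enzyme-free control for full effect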
Chain of ATP-dependent DNA helicase Q1 (Homo sapiens) (P46063 whole entry, looked up): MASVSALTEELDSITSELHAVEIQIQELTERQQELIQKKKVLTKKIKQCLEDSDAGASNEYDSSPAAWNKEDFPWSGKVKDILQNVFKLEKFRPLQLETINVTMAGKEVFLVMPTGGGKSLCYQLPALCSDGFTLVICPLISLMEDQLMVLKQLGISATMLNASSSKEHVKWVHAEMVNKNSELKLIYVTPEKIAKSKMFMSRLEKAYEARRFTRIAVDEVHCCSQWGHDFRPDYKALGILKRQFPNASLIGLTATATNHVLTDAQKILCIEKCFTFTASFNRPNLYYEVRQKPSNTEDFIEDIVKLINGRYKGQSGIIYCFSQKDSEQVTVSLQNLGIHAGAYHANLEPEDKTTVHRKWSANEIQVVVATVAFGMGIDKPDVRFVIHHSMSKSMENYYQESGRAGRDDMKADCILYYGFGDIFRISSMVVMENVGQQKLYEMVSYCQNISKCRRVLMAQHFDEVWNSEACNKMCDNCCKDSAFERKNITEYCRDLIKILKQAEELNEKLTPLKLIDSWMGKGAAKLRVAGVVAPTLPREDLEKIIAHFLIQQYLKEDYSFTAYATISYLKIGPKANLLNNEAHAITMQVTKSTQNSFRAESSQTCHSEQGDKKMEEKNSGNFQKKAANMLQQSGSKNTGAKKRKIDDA
Method in brief: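 RECQ1T1 50 nM; forked duplex (20 bp + 30-nt ss tails) 200 nM, ATP 2 mM final; pH 8.0, 2 mM MgCl2, 2.5 ug/ml poly(dI-dC); 15 min compound preincubation; discontinuous kinetic read over 2 h at RT.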

[8] = Cytometric Cell-Based qHTS for Inhibitors of the mTORC1 Signaling Pathway in MEF (Tsc2-/-, p53-/-) Cells (AID 2660);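 note: Tsc2 and p53 null MEFs carrying empty vector with compound for 24 h; percent of cells above a phospho-rpS6 to PI ratio cutoff in each well; plate controls were DMSO for no effect and rapamycin for full effect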
Method in brief: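 Immunofluorescence qHTS of rpS6 Ser235/236 phosphorylation: MEFs (Tsc2-/-, p53-/-) treated 24 h, 37 C, in DMEM + 10% FBS. Alexa-488 signal normalized to PI count, referenced to rapamycin (7.5 nM) and DMSO; PI cell number recorded for viability.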

[9] = High Content Imaging Cell-Based qHTS for Inhibitors of the mTORC1 Signaling Pathway in MEF (Tsc2-/-, p53-/-) Cells (AID 2666); conditions: at 38.3 µM (top of the series);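 note: percent of cells scored positive for phospho-rpS6 Ser235/236 immunostaining by imaging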
Method in brief: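 Tsc2-/-, p53-/- MEFs (empty-vector stable) grown in DMEM + 10% FBS were exposed to compounds for 24 hrs at 37 degree Celsius, fixed, and stained with Alexa-488 anti-phospho-rpS6 Ser235/236 plus Hoechst. Imaging gave the percentage of positive cells per well.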

[10] = High Content Imaging Cell-Based qHTS for Inhibitors of the mTORC1 Signaling Pathway in MEF Cells (AID 2667);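 note: Tsc2-/- p53-/- MEFs stably re-expressing wild-type Tsc2 exposed 24 h; plate controls were DMSO wells for no effect and rapamycin control wells for full effect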
Method in brief: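 Tsc2-/-, p53-/- MEFs stably re-expressing WT Tsc2, grown in DMEM + 10% FBS, were treated with compounds for 24 hrs at 37 degree Celsius, fixed, and stained with Alexa-488 phospho-rpS6 Ser235/236 antibody plus Hoechst; results given as % positive cells.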

[11] = Cytometry Cell-Based qHTS for Inhibitors of the mTORC1 Signaling Pathway in MEF cells (AID 2668);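 note: Tsc2-/- p53-/- mouse embryonic fibroblasts stably re-expressing wild-type Tsc2; percent cells positive for phospho-rpS6 Ser235/236 relative to propidium iodide stain; plate controls were DMSO wells for no effect and 7.5 nM rapamycin control wells for full effect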
Method in brief: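 Read-out: phospho-rpS6 Ser235/236 immunofluorescence normalized to propidium iodide intensity, scored as % active cells against a rapamycin (7.5 nM) threshold. Cells: Tsc2-/-, p53-/- MEFs stably expressing WT Tsc2, compound-treated 24 hrs at 37 degree Celsius.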

[12] = Validation of Assay for Modulators of Lamin A Splicing (AID 1459; active = well fitted curve in the direction sought with a large enough effect in the signal ratio; the % refers to the signal ratio;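 note: cells exposed to compound for two days before reading; 0% is about no effect; ratio rise marks activators and ratio drop marks inhibitors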)
Method in brief: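 Readout: ratio of GFP (500-530 nm) to RFP (575-640 nm) total object intensity by 488 nm laser-scanning cytometry after 48 hrs. Cells were HeLa S3 clones carrying lamin A-EGFP minigene plus DsRed2 viability reporter; vehicle 0.5% DMSO final.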

[13] = qHTS for differential inhibitors of proliferation of Plasmodium falciparum line 7G8 (AID 1815);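 note: parasite growth measured after three days of incubation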; note: potency is the fitted concentration of half-maximal effect;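 for activity change, negative = inhibition: plate controls were vehicle wells for no effect and reference inhibitor wells for full effect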
[14] = qHTS for differential inhibitors of proliferation of Plasmodium falciparum line GB4 (AID 1816); conditions: Potency: Plasmodium falciparum GB4 proliferation inhibition;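 note: parasite growth measured after 72 h incubation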; note: potency is the fitted concentration of half-maximal effect;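 for activity change, negative = inhibition: 0% = vehicle DMSO and -100% = reference inhibitor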
[15] = qHTS for differential inhibitors of proliferation of Plasmodium falciparum line D10 (AID 1877);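 note: parasites grown with compound for 72 h before DNA staining; plate controls were vehicle wells for no effect and reference inhibitor wells for full effect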
[16] = qHTS for differential inhibitors of proliferation of Plasmodium falciparum line Dd2 (AID 1882); conditions: Potency: Plasmodium falciparum Dd2 proliferation inhibition;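 note: compound exposure of 72 h on infected erythrocytes; plate controls were DMSO vehicle for no effect and 0.29 µM artemisinin for full effect; nearly all actives have a fitted effect of over 65% in size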
Method in brief: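 RBC culture, 0.3% parasitemia / 2.5% Hct final; cpd added by pin tool in DMSO; 72 h, 37 C, 5% CO2; lysis buffer + SYBR Green I, o/n RT dark; FI 485/535; norm. to artemisinin 0.29 uM and DMSO.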

[17] = qHTS for differential inhibitors of proliferation of Plasmodium falciparum line HB3 (AID 1886); conditions: Potency: Plasmodium falciparum HB3 proliferation inhibition;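 note: parasites grown with compound for 72 h before SYBR Green readout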; note: potency is the fitted concentration of half-maximal effect;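 for activity change, negative = inhibition: plate controls were vehicle for no effect and reference inhibitor for full effect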
[18] = qHTS Assay for Modulators of Human Peripheral Myelin Protein 22 (PMP22) Expression/Activity (AID 1967; active = well fitted curve in the direction sought with a large enough effect in the signal ratio; the % refers to the signal ratio;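 note: 0% = untreated cells and 100% end not stated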)
Method in brief: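 Mouse MSC80 Schwann line, Pmp22 promoter–CBG68 reporter, EF-alpha–CBR internal control. 24h compound exposure, 37 °C/5% CO2, DMEM + 10% FBS. Readout: corrected green/red luminescence ratio, normalized to untreated cells; concentration-response curves fitted and classified.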

[19] = target: RecQ-like DNA helicase BLM (Homo sapiens) (UniProt P54132); assay: qHTS Validation Assay for Inhibitors of Bloom's syndrome helicase (BLM) (AID 2364);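 note: plate controls were DMSO vehicle for no effect and enzyme-free control for full effect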
Chain of RecQ-like DNA helicase BLM (Homo sapiens) (P54132 whole entry, looked up): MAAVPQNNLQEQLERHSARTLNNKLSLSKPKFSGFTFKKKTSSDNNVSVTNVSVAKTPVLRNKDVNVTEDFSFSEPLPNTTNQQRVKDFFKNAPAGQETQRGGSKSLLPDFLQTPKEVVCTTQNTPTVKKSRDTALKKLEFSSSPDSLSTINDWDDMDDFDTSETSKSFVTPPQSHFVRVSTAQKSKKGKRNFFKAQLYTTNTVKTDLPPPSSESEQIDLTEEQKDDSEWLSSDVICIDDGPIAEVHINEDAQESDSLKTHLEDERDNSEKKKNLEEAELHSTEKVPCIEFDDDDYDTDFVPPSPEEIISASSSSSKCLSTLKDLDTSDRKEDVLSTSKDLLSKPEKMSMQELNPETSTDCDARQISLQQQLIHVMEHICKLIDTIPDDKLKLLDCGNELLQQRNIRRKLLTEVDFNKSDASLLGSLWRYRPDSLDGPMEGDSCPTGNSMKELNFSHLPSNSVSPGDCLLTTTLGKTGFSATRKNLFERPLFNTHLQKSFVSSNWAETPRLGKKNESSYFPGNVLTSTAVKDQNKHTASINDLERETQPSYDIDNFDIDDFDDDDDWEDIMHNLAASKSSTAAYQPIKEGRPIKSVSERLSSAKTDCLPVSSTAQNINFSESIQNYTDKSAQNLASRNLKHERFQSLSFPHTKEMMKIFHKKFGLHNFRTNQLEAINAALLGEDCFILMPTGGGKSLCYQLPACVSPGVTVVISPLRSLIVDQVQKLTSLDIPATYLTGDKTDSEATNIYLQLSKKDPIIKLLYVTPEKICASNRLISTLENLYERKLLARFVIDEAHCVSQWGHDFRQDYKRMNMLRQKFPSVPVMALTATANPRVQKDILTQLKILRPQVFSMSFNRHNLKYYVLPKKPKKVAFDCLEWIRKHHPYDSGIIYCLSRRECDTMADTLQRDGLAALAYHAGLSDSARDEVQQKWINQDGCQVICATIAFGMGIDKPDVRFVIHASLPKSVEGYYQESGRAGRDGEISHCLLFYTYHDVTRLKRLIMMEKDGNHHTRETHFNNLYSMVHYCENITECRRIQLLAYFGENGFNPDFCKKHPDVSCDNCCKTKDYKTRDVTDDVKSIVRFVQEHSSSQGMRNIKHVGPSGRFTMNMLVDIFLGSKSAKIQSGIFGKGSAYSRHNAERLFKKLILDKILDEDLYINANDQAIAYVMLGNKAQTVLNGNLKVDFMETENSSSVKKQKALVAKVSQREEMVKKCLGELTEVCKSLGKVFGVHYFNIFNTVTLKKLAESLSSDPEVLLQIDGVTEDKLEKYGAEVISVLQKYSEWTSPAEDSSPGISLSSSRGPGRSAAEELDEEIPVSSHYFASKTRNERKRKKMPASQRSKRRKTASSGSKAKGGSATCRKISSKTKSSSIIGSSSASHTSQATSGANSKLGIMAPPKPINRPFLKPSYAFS
Method in brief: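 Forked 20-bp duplex substrate (200 nM, TAMRA/BHQ-2) plus 2 mM ATP added after 15 min compound preincubation with 50 nM enzyme, pH 8.0, poly(dI-dC) 2.5 ug/ml. Strand separation followed by fluorescence (525/598 nm) over 2 h, normalized to enzyme-free and DMSO controls.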

[20] = qHTS Assay for Identification of Small Molecule Inducers of Hypoxia Response (AID 2120; active = well fitted curve in the direction sought with a large enough effect in the signal ratio, with a control signal flat, not every such curve was filed as active; the % refers to the signal ratio; note: 0% is about no effect)
Method in brief: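 HRE-bla ME-180, 2500 cells/well, 0.5% dialyzed FBS medium; cpd titration, 17 h 37 degrees C; CCF4 2.5 h RT; Ex 405, Em 460/530 ratio -> %Activity, AC50.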

[21] = measured here: cell count channel max response
[22] = measured here: lipid channel max response

CCCc1nn(C)c2c(=O)[nH]c(-c3cc(S(=O)(=O)N4CCN(C)CC4)ccc3OCC)nc12
inactive: activity change, negative = inhibition ([1]; at 57.5 µM (top of the series)) 9.83%
12.2%: max response [1, 21]
27.6%: max response [1, 22]

N#Cc1ccc(C(c2ccc(C#N)cc2)n2cncn2)cc1
inactive: activity change, negative = inhibition ([1]; at 25.7 µM (top of the series)) 0.817%
-18.7%: max response [1, 22]
-19.8%: max response [1, 21]

Cn1cnc([N+](=O)[O-])c1Sc1ncnc2nc[nH]c12
0.534% and 6.17% and -33.4%: max response [1, 21]
active: Potency [5] 12.6 µM | Potency [6] 12.6 µM
0.0916% and 9.95% and -32.9%: max response [1, 22]
inactive: activity change, negative = inhibition ([1]; at 25.7 µM (top of the series)) -1.38% | activity change, negative = inhibition ([1]; at 57.5 µM (top of the series)) 0.323% and -0.298% | outcome [2] | outcome [3] | outcome [4] | outcome [7] | outcome [8] | outcome [9] | outcome [10] | outcome [11]

CCCc1nc2c(C)cc(-c3nc4ccccc4n3C)cc2n1Cc1ccc(-c2ccccc2C(=O)O)cc1
-15.7%: max response [1, 22]
inactive: activity change, negative = inhibition ([1]; at 57.5 µM (top of the series)) -11.9%
-6.13%: max response [1, 21]

N[C@@H]1CONC1=O
-10.7% and -4.08% and 1.58%: max response [1, 22]
-10.2% and -6.54% and 0.81%: max response [1, 21]
inactive: outcome [12] | activity change, negative = inhibition ([1]; at 25.7 µM (top of the series)) -1.13% and 2.32% | activity change, negative = inhibition ([1]; at 57.5 µM (top of the series)) 0.855% | outcome [2] | outcome [3] | outcome [4] | Potency [13] | Potency [14] | Potency [5] | Potency [15] | Potency [16] | Potency [17] | outcome [18] | outcome [7] | outcome [8] | outcome [9] | outcome [10] | outcome [11]

NCCc1ccc(O)c(O)c1
7.38% and 3.94% and -27.9%: max response [1, 21]
inactive: outcome [12] | activity change, negative = inhibition ([1]; at 57.5 µM (top of the series)) 6.86% and 6.19% and 1.49% | outcome [2] | outcome [3] | outcome [4] | Potency [16] | outcome [7] | outcome [8] | outcome [9]
active: Potency [6] 10 µM
20.7% and 9.74% and -24.3%: max response [1, 22]

NNCCc1ccccc1
-2.33% and 4.58%: max response [1, 22]
3.17% and -11.1%: max response [1, 21]
inactive: activity change, negative = inhibition ([1]; at 25.7 µM (top of the series)) 1.11% | activity change, negative = inhibition ([1]; at 57.5 µM (top of the series)) 11.9% | outcome [2] | outcome [3] | outcome [4] | Potency [15] | Potency [16] | outcome [7] | outcome [8] | outcome [9] | outcome [10] | outcome [11]

COc1ccc2nc(S(=O)Cc3ncc(C)c(OC)c3C)[nH]c2c1 (centres undefined)
inactive: activity change, negative = inhibition ([1]; at 25.7 µM (top of the series)) -4.82%
1.74%: max response [1, 22]
6.97%: max response [1, 21]

CCOC(=O)C1=C[C@@]2(CC)CCCN3CCc4c(n1c1ccccc41)[C@H]32
-15.3%: max response [1, 22]
-14.2%: max response [1, 21]
inactive: activity change, negative = inhibition ([1]; at 25.7 µM (top of the series)) -1.77%

Cc1cnc(NC(=O)C2=C(O)c3ccccc3S(=O)(=O)N2C)s1
active: Potency [6] 8.91 µM
inactive: outcome [12] | outcome [2] | outcome [3] | outcome [4] | Potency [5] | Potency [15] | Potency [16] | Potency [17] | outcome [7] | Potency [19] | outcome [8] | outcome [9] | outcome [10] | outcome [11]

Cc1[nH]c(=O)c(C#N)cc1-c1ccncc1
-4.74% and -14.2%: max response [1, 22]
inactive: activity change, negative = inhibition ([1]; at 25.7 µM (top of the series)) 2.58% | activity change, negative = inhibition ([1]; at 57.5 µM (top of the series)) -0.858% | outcome [2] | outcome [3] | outcome [4] | Potency [13] | Potency [14] | Potency [5] | Potency [15] | Potency [16] | Potency [6] | Potency [17] | outcome [7] | outcome [8] | outcome [9] | outcome [10] | outcome [11]
-8.19% and -12.8%: max response [1, 21]

CCOC(=O)C1=C[C@]2(CC)CCCN3CCc4c(n1c1ccccc41)[C@@H]32
active: Potency [13] 7.08 µM | Potency [14] 7.94 µM | Potency [6] 14.1 µM | Potency [17] 12.6 µM
-25.8%: max response [1, 21]
-38.8%: max response [1, 22]
inactive: outcome [12] | activity change, negative = inhibition ([1]; at 57.5 µM (top of the series)) -17.2% | outcome [2] | outcome [3] | outcome [4] | outcome [7] | outcome [8] | outcome [9] | outcome [10] | outcome [11]

NS(=O)(=O)c1cc2c(cc1Cl)NC=NS2(=O)=O
inactive: outcome [12] | activity change, negative = inhibition ([1]; at 25.7 µM (top of the series)) -2.79% | activity change, negative = inhibition ([1]; at 57.5 µM (top of the series)) 7.25% and -0.143% | outcome [2] | outcome [3] | outcome [4] | Potency [13] | Potency [14] | Potency [5] | Potency [15] | Potency [16] | Potency [17] | outcome [18] | outcome [20] | outcome [7] | outcome [8] | outcome [9] | outcome [10] | outcome [11]
1.14% and 18.5% and -16.5%: max response [1, 22]
3.82% and 7.17% and -12.5%: max response [1, 21]

CCCCNc1cc(C(=O)O)cc(S(N)(=O)=O)c1Oc1ccccc1
0.765% and 10.7% and -18.8%: max response [1, 21]
inactive: outcome [12] | activity change, negative = inhibition ([1]; at 25.7 µM (top of the series)) 0.496% | activity change, negative = inhibition ([1]; at 57.5 µM (top of the series)) 9.35% and 0.368% | outcome [2] | outcome [3] | outcome [4] | Potency [13] | Potency [14] | Potency [5] | Potency [15] | Potency [16] | Potency [6] | Potency [17] | outcome [18] | outcome [7] | outcome [8] | outcome [9] | outcome [10] | outcome [11]
-1.29% and 24.4% and -13.7%: max response [1, 22]

Clc1cccc(Cl)c1NC1=NCCN1
3.68% and -5.77% and -17.1%: max response [1, 21]
inactive: activity change, negative = inhibition ([1]; at 25.7 µM (top of the series)) -3.52% | activity change, negative = inhibition ([1]; at 57.5 µM (top of the series)) 4.4% and 1.2% | outcome [2] | outcome [3] | outcome [4] | Potency [13] | Potency [5] | Potency [15] | Potency [16] | Potency [17] | outcome [7] | outcome [8] | outcome [9] | outcome [10] | outcome [11]
-1.31% and -6% and -15.4%: max response [1, 22]
